# Some of the results follow. The true hit rate is not given.
# Target: furin, P09958
# Assay: furin cleavage Z-score vs untreated control; higher = more cleavage, active = 3.5 or more, inactive = 1 or less, 8 variable residues between constant flanks
# Procedure, shortened: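 In 50 mM HEPES pH 7.5 with CaCl2 and NaCl, purified furin was incubated with bead-anchored 8-mer peptide–cDNA fusions at 1:10 enzyme:substrate in 0.01 ml. Incubation times were 7.5, 15 and 30 min. DNA set free by cleavage was adapter-tagged by PCR and sequenced, with read counts taken as abundance. Log counts relative to furin-free reactions, after lowess adjustment and median absolute deviation scaling, form the cleavage Z-score.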
# Chain of furin, P09958 (P09958 whole entry): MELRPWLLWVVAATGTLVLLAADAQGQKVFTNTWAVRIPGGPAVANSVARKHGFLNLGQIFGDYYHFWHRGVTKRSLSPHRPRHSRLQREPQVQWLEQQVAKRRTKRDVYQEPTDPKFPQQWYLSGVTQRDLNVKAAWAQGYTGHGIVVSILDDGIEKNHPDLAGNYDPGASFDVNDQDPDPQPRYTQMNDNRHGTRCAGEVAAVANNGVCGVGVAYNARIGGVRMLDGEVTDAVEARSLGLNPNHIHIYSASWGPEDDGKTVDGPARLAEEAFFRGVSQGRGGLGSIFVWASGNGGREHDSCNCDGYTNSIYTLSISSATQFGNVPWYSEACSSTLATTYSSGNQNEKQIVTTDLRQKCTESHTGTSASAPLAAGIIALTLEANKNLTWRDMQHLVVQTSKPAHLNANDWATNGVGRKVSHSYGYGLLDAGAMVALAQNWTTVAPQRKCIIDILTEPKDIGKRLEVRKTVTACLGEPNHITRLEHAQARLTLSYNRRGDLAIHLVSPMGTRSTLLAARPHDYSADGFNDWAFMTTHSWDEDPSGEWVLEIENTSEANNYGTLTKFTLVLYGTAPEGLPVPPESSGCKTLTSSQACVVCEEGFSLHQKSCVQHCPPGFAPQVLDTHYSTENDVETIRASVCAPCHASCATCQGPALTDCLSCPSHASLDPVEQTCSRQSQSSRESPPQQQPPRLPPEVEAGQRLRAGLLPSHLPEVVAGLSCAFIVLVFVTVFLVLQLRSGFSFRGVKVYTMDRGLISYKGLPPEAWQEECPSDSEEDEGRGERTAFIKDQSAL
Sequence,furin cleavage Z-score (7.5 min),furin cleavage Z-score (15 min),furin cleavage Z-score (30 min)
CAEVVTYTWVAGNASASA [HC157],-1.14 (inactive),-2.61 (inactive),-1.31 (inactive)
CAVRRRAADQAGNASASA [FS-3143],-0.697 (inactive),0.216 (inactive),1.49
CAVRRRVQRMAGNASASA [FS-1662],9.65 (active),8.64 (active),6.99 (active)
CAASRCWVAMAGNASASA [HC278],1.39,-0.873 (inactive),1.5
CAVVARSVNGAGNASASA [FS-1816],-0.0409 (inactive),0.74 (inactive),1.63
CAGEGAVQWMAGNASASA [HC1115],-1.9 (inactive),-0.502 (inactive),-1.06 (inactive)
CAVRRRSVQQAGNASASA [FS-2856],3.6 (active),4.13 (active),4.51 (active)
CAEIPCHRPSAGNASASA [HC2324],1.27,0.0659 (inactive),-0.381 (inactive)
CARRFRPRRSAGNASASA [FS-1073],10.2 (active),9.93 (active),8.02 (active)
CARRFRPRRFAGNASASA [FS-1072],9 (active),10.6 (active),9.46 (active)
CARRFAQALPAGNASASA [HC1300],0.481 (inactive),1.31,-0.76 (inactive)
CARRFRAALGAGNASASA [FS-3046],-0.151 (inactive),-1.57 (inactive),1.09
CALRTRPRRFAGNASASA [FS-58],10.2 (active),12.6 (active),10.4 (active)
CALHQRVRRFAGNASASA [FS-820],8.84 (active),10.6 (active),9.12 (active)
CAPGQRVEFLAGNASASA [HC1469],-0.0222 (inactive),-0.699 (inactive),-1.16 (inactive)
CATTPLSGSWAGNASASA [HC44],-0.768 (inactive),-0.103 (inactive),0.0356 (inactive)
CASTPCSAHQAGNASASA [HC2582],-0.092 (inactive),-1.41 (inactive),-0.516 (inactive)
CAMETKLITWAGNASASA [HC650],-0.69 (inactive),-0.554 (inactive),-0.78 (inactive)
CAISQAEAALAGNASASA [HC531],-1.47 (inactive),-0.433 (inactive),-1.7 (inactive)
CAVVCCIMSYAGNASASA [HC105],1.49,0.708 (inactive),1.08
CAYRGRHRRFAGNASASA [FS-152],5.94 (active),6.27 (active),6.98 (active)
CAYRGRCRKSAGNASASA [FS-923],0.471 (inactive),1.55,0.866 (inactive)
CAKLRRNRRSAGNASASA [FS-1221],5.36 (active),6.08 (active),4.35 (active)
CAHTQRNRRSAGNASASA [FS-799],11.3 (active),12.6 (active),10.4 (active)
CATAQGMKRSAGNASASA [FS-725],1.25,1.19,-0.124 (inactive)
CATVSGFVSLAGNASASA [HC358],0.667 (inactive),-0.762 (inactive),1.14
CAEDEVPCHRAGNASASA [HC2451],1.14,0.677 (inactive),1.09
